The text below walks through data of PubChem BioAssay (NCI).

This is part of a sample that, as a whole, favours compounds with a hit. Of some 83,000 tested, about 20% had one in any assay.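 Negative percent growth values reflect cell death: -40 means 40% of the cells present at the start died, and -100 means all died.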 A number with no mark means an inactive call. Calls of active or inactive are those of the source.

The assay deals with SNB-19 CNS. The assay is described as follows: NCI-60 one-dose screen, 48 h (100 = growth as untreated, 0 = no growth, -100 = all killed). As to conditions: 10 µM unless noted. How it is done: Growth inhibition of the SNB-19 human tumor cell line is measured as a screen for anti-cancer activity. Cells are grown in 96 well plates and exposed to the test compound for 48 hours. Compounds are tested at a single concentration, which is 10^-5 M for most compounds. The reported endpoint is percent growth (GI% or GIPRCNT), where numbers from 0 - 100% represent growth inhibition, and numbers from -100% - 0 represent cell death. For example, a value of 40 represents 60% growth inhibition. A value of 0 means no net growth occurred over the course of the experiment. A value of -40 indicates 40% of cells at the beginning of the experiment died by the end of the experiment. A value of -100 means all cells are dead at the end of the experiment.
NCI-60 Human Tumor Cell Lines Screen was performed using the standard one-dose NCI protocol, which is described in more detail at https://dtp.cancer.gov/discovery_development/nci-60/default.htm.
Compounds with GIPRCNT values below 10 were considered active. Activity score was based on GIPRCNT using the following formula: […]
Score is 0 for GIPRCNT values of 100 or above, 50 for GIPRCNT values of 0, and 100 for GIPRCNT values of -100.
For `CC1CCN(C(=O)CCCl)c2ccccc21` (stereo not given), the growth is 96.7%.
Next, `C=C(C)[C@@H]1CC[C@]2(C)[C@H](CC=C3[C@@H]4CC(C)(C)CC[C@]4(CO)CC[C@]32C)[C@@]1(C)CCCN`: 79.5%; `CCN1C(=O)N(CC)C2C1NC(=S)N2/N=C/c1ccc(C(F)(F)F)cc1` (stereo not given): 73.6%; `O=S(=O)(NCCNc1nccc(-c2c(-c3cccc(O)c3)nc3occn23)n1)c1ccc(Br)cc1`: 65.8%.
Under `COc1ccc(-c2nc(/C=C3\C(=O)N(C)c4ccccc43)c3ccccn23)cc1` stands 78.7%; under `O=C1/C(=C2\SC(=S)N(C3CC3)C2=O)SC(=S)N1C1CC1`, 99.2%; under `O=S(=O)(Oc1ccc(Br)cc1)c1ccc(Cl)cc1`, 103%.
Under `CCN1CCN(CCNc2nccc(-c3c(-c4ccc(F)c(OC)c4)nc4sccn34)n2)S1(=O)=O` stands 93%; under `C#CC#CC#CC#CC#CC#CC#CC#CC[C@@H]1OC[C@@H](COC(=O)O[C@@H](C(=O)O[C@H]2C[C@@]3(O)[C@@H](OC(=O)c4ccccc4)[C@@H]4[C@]5(OC(C)=O)CO[C@@H]5C[C@H](O)[C@@]4(C)C(=O)[C@H](OC(C)=O)C(=C2C)C3(C)C)[C@@H](NC(=O)c2ccccc2)c2ccccc2)O1`, 14.9%.
Regarding `CN(CCC(=O)c1ccccc1)CCC(=O)c1ccccc1`, the growth is 93.1%.
Regarding `CC1=C2[C@@H](CC1)[C@]1(C)O[C@@](c3ccccc3)(C[C@H]1OC(=O)CO)[C@H]2OC(=O)/C=C/c1ccccc1`, the growth is 96.1%.
Consider `C/C=C(/C)n1cnc2c(Nc3ccccn3)nc(Cl)nc21`, for which the growth was 107%.
Under `Nc1[nH]n2cc(-c3ccc(F)cc3)nc2c1N=Nc1ccc(S(N)(=O)=O)cc1` stands 86.4%.
With `CNC(=O)c1cc(Oc2cccc3nc(NC(=O)Nc4cc(C(F)(F)F)ccc4Cl)ccc23)ccn1`, the growth is 102%.
On to `COc1ccc(Oc2nc(Nc3ccc(N4CCOCC4)cc3)ncc2NC(=O)Nc2cc(OC)cc(OC)c2)cc1`, for which the growth is 28.3%.
Next, `Nc1ncnc2c1N=C(c1ccc3c(c1)OCO3)CC(c1cccc(Nc3ccnc4cc(C(F)(F)F)ccc34)c1)N2` (stereo not given): 77.3%; `CCN1C(=O)N(CC)C2C1NC(=S)N2/N=C/c1ccc(OC)cc1` (stereo not given): 52.8%.
Regarding `CN1CCN(CCOc2ccc(-c3cnc4c(-c5cccc(F)c5F)cnn4c3)cc2)CC1`, the growth was 8.04% (active).
Under `NS(=O)(=O)c1ccc(C(=O)NN2C(=O)c3c(Br)c(Br)c(Br)c(Br)c3C2=O)cc1` stands 101%; under `CC1(C)N=C(N)N=C(N)N1c1cccc(CCc2ccccc2)c1`, 31.3%.
Under `O=C(N/N=C\c1ccccc1S(=O)(=O)O)N/N=C/c1ccccc1S(=O)(=O)O` stands 99.8%; under `O=C(Nc1ccc(Br)cc1)C1=NCCCCN1`, 97.3%; under `Cc1ccc(C=C2C(=O)NC(=O)NC2=O)cc1`, 106%.
For the molecule `CC1(C)CC2=C3C=C[C@@H]4[C@@]5(C)CCC(=O)C(C)(C)[C@@H]5CC[C@@]4(C)[C@]3(C)CC[C@@]2(C(=O)O)C[C@H]1O`, the growth is 32.1%.
Under `CCS/C(Nc1ccccc1)=C(\C#N)C(=O)Nc1ccc(OC)cc1` stands 23.1%; under `COc1ccc(C#Cc2ccc(=O)oc2-c2cc(OC)c(OC)c(OC)c2)cc1O`, 54.6%.
On to `Cn1cc(-c2csc(-c3c[nH]c4ccc(F)cc34)n2)c2ccnc(Cl)c21`, for which the growth was 91.4%.
Under `O=C1c2ccccc2C(=O)c2c1cc1c(c2[N+](=O)[O-])OCO1` stands 21.7%; under `CC(=O)OC[C@]12CC[C@@H]([C@@H](C)c3nnc(-c4ccncc4)o3)[C@@H]1[C@H]1CC[C@@H]3[C@@]4(C)CC[C@H](OC(C)=O)C(C)(C)[C@@H]4CC[C@@]3(C)[C@]1(C)CC2`, 82.7%.
Under `COc1cc(NC(=O)c2cncnc2Nc2ccc3c(ccn3Cc3ccccn3)c2)cc(OC)c1` stands 58.3%; under `Clc1ccc(-c2cc(-c3ccccc3)nc(NCCNc3ccnc4cc(Cl)ccc34)n2)cc1`, 44.7%.
Under `Cn1c(=O)c2[nH]c(SCC(=O)Nc3ccc(C(=O)/C=C/c4ccccc4Cl)cc3)nc2n(C)c1=O` stands 97.1%.
For the molecule `O=C1Nc2ccccc2C1(c1c[nH]c2ccccc12)c1c[nH]c2ccccc12`, the growth was 81.5%.
Next, `[2H]C([2H])([2H])Oc1ccc(F)cc1/C=C/C(=O)/C=C(O)/C=C/c1cc(F)ccc1OC([2H])([2H])[2H]`: 91.8%.
With `N=C(N)c1ccc(-c2ccc(-c3cc(Cl)cc(Cl)c3)s2)nc1`, the growth is 64.5%.
For the molecule `CCO/C=N/C1=C(C#N)C(c2ccc(F)cc2)c2sc3c(F)cccc3c2O1` (stereo not given), the growth was 33.2%.
Under `CNC(C)[C@H]1CCC2C3CC=C4C(=O)[C@@H](NC(=O)C=C(C)C)CC[C@]4(C)C3CC[C@@]21C` (stereo not given in full) stands 53.4%.
For the molecule `Cc1ccc(C)c(/C=C2\CN(C(=O)OC(C)(C)C)C/C(=C\c3cc(C)ccc3C)C2=O)c1`, the growth is 59.9%.
`COC(=O)C(Cc1ccccc1)NC(=O)c1ccc(NC(=O)c2[nH]c(C)c(Cl)c2Cl)c(OC(C)C)c1` (stereo not given): the growth is 42.8%.
Take `Ic1ccccc1I`: the growth was 103%.
